Test results as given in PubChem BioAssay.
The source made the active and inactive calls. How the calls were made is not given here.

Target: Pantothenate synthetase (Mycobacterium tuberculosis (strain ATCC 25618 / H37Rv)) (UniProt P9WIL5)
Assay: Recombinant Mtb pantothenate synthetase (PanC) inhibitors, coupled enzyme, confirmatory (AID 375);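 further: 0% = full reaction with vehicle and 100% = no enzyme background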
Conditions: coupled enzyme assay; at 10 µM, hits give high values

Pantothenate synthetase (Mycobacterium tuberculosis (strain ATCC 25618 / H37Rv)), sequence (P9WIL5 whole entry, looked up): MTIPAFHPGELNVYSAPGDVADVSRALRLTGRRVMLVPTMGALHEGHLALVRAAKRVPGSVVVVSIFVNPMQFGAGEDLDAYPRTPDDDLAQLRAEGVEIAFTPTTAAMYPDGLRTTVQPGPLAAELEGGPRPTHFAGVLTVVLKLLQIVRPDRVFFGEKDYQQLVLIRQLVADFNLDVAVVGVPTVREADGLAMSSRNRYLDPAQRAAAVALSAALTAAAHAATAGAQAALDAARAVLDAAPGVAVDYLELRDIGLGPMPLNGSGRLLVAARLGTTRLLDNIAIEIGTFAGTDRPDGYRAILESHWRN

Row | SMILES | inhibition
1 | COCCCn1nnnc1SCC(=O)Nc1nc(C)c(C)s1 | 0% (inactive)
2 | CCOC(=O)C1CCCN(C(=O)Cc2ccc(OC)c(OC)c2)C1 (centres undefined) | 0% (inactive)
3 | O=C(Nc1nnc(-c2ccc(Cl)cc2)o1)C1CCCCC1 | 0% (inactive)
4 | N#CC1=C(N)Oc2n[nH]c(-c3cccs3)c2C1c1cccs1 (centres undefined) | 2% (inactive)
5 | COc1ccccc1C1/C(=C(/O)c2ccccc2)C(=O)C(=O)N1CC(C)C (centres undefined) | 0% (inactive)
6 | COc1ccccc1C(=O)N1CCN(C(=O)c2ccncc2)CC1 | 0% (inactive)
7 | O=C(Cc1ccccc1)Nc1nnc(-c2cccs2)s1 | 0% (inactive)
8 | COC(=O)c1c(C#N)c(N)nc2c1CCC2 | 7% (inactive)
9 | COc1ccc2c(C(=O)CN(C)C3CCCCC3)c[nH]c2c1 | 0% (inactive)
10 | Cn1c(SCC(=O)N2CCOCC2)nnc1-c1cnccn1 | 0% (inactive)
11 | CCCCn1c(CN2CCN(CCO)CC2)nc2ccccc21 | 0% (inactive)
12 | COc1ccccc1CN(Cc1nc2ccccc2c(=O)[nH]1)C(=O)Nc1ccccc1 | 0% (inactive)
13 | COCCn1c(N)c(C(=O)Nc2sc3c(c2C(=O)OC)CCCC3)c2nc3ccccc3nc21 | 1% (inactive)
14 | COc1ccc(C(=O)NCc2ccccc2OC)cc1 | 0% (inactive)
15 | COc1ccccc1CN1CCCC(C(=O)N(C)Cc2ccccc2)C1 (centres undefined) | 0% (inactive)
16 | CO[C@H]1C=CO[C@@]2(C)Oc3c(C)c(O)c4c(O)c(c(C=NN5CCN(C)CC5)c(O)c4c3C2=O)NC(=O)C(C)=CC=C[C@H](C)[C@H](O)[C@@H](C)[C@@H](O)[C@@H](C)[C@H](OC(C)=O)[C@@H]1C | 3% (inactive)
17 | CCC(Sc1ncccc1C(=O)O)C(=O)N1CCCC1 (centres undefined) | 0% (inactive)
18 | COc1cc(OC)c(C(=O)Nc2ccc(N(C)C)cc2)cc1OC | 4% (inactive)
19 | Cn1nc(CC(=O)Nc2ccc(N3CCN(C(=O)OC(C)(C)C)CC3)cc2)c2ccccc2c1=O | 0% (inactive)
20 | Cc1nc2ccccc2cc1C(=O)NCc1ccco1 | 0% (inactive)

Row | SMILES | inhibition
21 | COc1ccc(C(NC(C)=O)c2ccc3cccnc3c2O)c(OC)c1 (centres undefined) | 0% (inactive)
22 | COc1ccc(C(=O)Nc2ccc(S(=O)(=O)NC(C)=O)cc2)cc1 | 0% (inactive)
23 | Cc1c(NC2=NC3(CCCCC3)Cc3ccccc32)c(=O)n(-c2ccccc2)n1C | 2% (inactive)
24 | COC(=O)c1ccc2c(c1)C(=O)N(C1CCCCC1)C2=O | 9% (inactive)
25 | CC1CN(c2ccc(Oc3ccccc3)cc2)c2nc3c(c(=O)n(CC(N)=O)c(=O)n3C)n2C1 (centres undefined) | 3% (inactive)
26 | CC(Oc1ccccc1)C(=O)Nc1ccc(S(=O)(=O)NCC2CCCO2)cc1 (centres undefined) | 1% (inactive)
27 | CC1(C)CC(=O)C=C(Nc2ccc(OCC(F)(F)C(F)F)cc2)C1 | 5% (inactive)
28 | COc1ccc(C2C(C#N)=C(N)Oc3cc4c(cc32)OCO4)cc1 (centres undefined) | 0% (inactive)
29 | O=S(=O)(Nc1cccc2ncccc12)c1cccs1 | 6% (inactive)
30 | CCOC(=O)CN1CC23C=CC(O2)C(C(=O)Nc2ccc(C(C)=O)cc2)C3C1=O (centres undefined) | 6% (inactive)
31 | CCCCCc1c(C)nc(Nc2nc(C)c3cc(OC)ccc3n2)[nH]c1=O | 0% (inactive)
32 | CCC(C)NC(=O)c1cn(CC)c2ccc(S(=O)(=O)N(C)C)cc2c1=O (centres undefined) | 0% (inactive)
33 | Cc1nc(NC(=O)c2ccccc2)sc1-c1csc(NCc2ccco2)n1 | 0% (inactive)
34 | CC(=O)Nc1ccc(S(=O)(=O)N(CC(=O)O)Cc2ccccc2)cc1 | 7% (inactive)
35 | Cc1ccc(NC(=O)C2CCCN2S(=O)(=O)c2cccc3cccnc23)cc1F (centres undefined) | 0% (inactive)
36 | COc1ccccc1C(=O)n1nc(-c2ccccc2)nc1N | 2% (inactive)
37 | O=C(O)Cn1nc2ccccc2n1 | 0% (inactive)
38 | O=C(Nc1ccccc1)c1cccc(N2CCCC2=O)c1 | 6% (inactive)
39 | Cc1ccc(C(C)n2cc(C(=O)NCCN3CCN(C)CC3)nn2)cc1 (centres undefined) | 0% (inactive)
